# High-throughput results: PubChem BioAssay, several laboratories
# A selection: hits, their analogues and other compounds. The true share with any hit is near 1.4%.
# Y pestis TopoI = inhibitors of Yersinia pestis topoisomerase I; Y. pestis Topo-I cleavage product accumulation, plate reader; actives 0.064% (n = 360,000); activity, % at 10 µM; in the data active means activity above about 50%, passing the limit was not always enough; inconclusive means no clear call, values can overlap the other calls
# PrP UTR inh = suppresses PrP 5' UTR mRNA reporter expression | cell-based PrP 5' UTR mRNA reporter, plate reader | inhibition, % (no concentration beside the values) | actives 0.35% (n = 340,000); in the data active means inhibition above about 52%; further: 0 = median of the neutral control wells
# PfHsp40 rescue = rescue of PfHsp40-mediated yeast toxicity. S. cerevisiae expressing PfHsp40, growth rescue, ATP luminescence. growth rescue, % at 12.5 µM. actives 0.68% (n = 340,000). AID 504582; in the data active means growth rescue above about 28%, passing the limit was not always enough; inconclusive means no clear call, values can overlap the other calls;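 further: yeast W303a lacking pdr1 and pdr3 grown in galactose medium; growth measured after three days at 30 °C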
# BJeLR viability = kills HRASV12-expressing BJeLR cells; actives 0.17% (n = 300,000); BJeLR (HRASV12) viability, CellTiter-Glo ATP luminescence, 48 h; AID 1554; inhibition, % (no concentration beside the values); in the data active means inhibition above about 50%; inconclusive means no clear call, values can overlap the other calls
# Sa ugtP lethal = kills S. aureus RN4220 lacking UgtP; S. aureus RN4220 ugtP deletion, OD600 growth, 16 h; growth inhibition, % (concentration not given with the values); actives 0.54% (n = 330,000); AID 1259309; in the data active means growth inhibition above about 68%;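 further: plate controls were untreated wells for no effect and antibiotic for full effect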
# RN4220 kill = S. aureus RN4220 growth inhibition. AID 1259311. inhibition, % (test concentration not listed). actives 0.33% (n = 330,000). OD600, 16 h; in the data active means inhibition above about 85%;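 further: plate controls were untreated cells for no effect and reference antibiotic for full effect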
# Active calls of the source: *; ? = inconclusive; · = no result shown.
SMILES,Y pestis TopoI,PrP UTR inh,PfHsp40 rescue,BJeLR viability,Sa ugtP lethal,RN4220 kill
COc1ccc(C2C=CCN(C(=O)C(Cc3ccccc3)NC(=O)OCC3c4ccccc4-c4ccccc43)CC(=O)N2Cc2ccc(F)cc2)cc1 (stereo not drawn),·,·,·,·,13,9
N#CC1=C(N)Oc2cc(N)ccc2C1c1cccc(F)c1 (stereo not drawn),1,-20,1,33,-7,4
Cc1noc(C)c1NC(=O)N(C)CC1Oc2ccc(NS(=O)(=O)c3c(C)noc3C)cc2C(=O)N(C(C)CO)CC1C (stereo not drawn),·,·,·,·,-4,1
O=[N+]([O-])c1ccc(Cl)c2cccnc12,-1,-18,0,13,-3,2
CC(=O)Oc1cc2cccc(OC(C)=O)c(=O)c2c(OC(C)=O)c1OC(C)=O,-6,-19,158*,2,3,20
COC(=O)C1=C(c2cc3ccccc3o2)CC2CCC1N2C(=O)NCCCOC(C)C (stereo not drawn),·,·,·,·,9,8
CCN(CC)C(=O)C(=Cc1ccc2c(c1)OCO2)NC(=O)c1ccc(Br)cc1,·,·,·,·,0,4
O=C(NCc1cccnc1)c1ccc(COc2ccc(Cl)cc2)cc1,31,-18,5,5,18,10
COc1ccc(NC(=O)NN2CCN(C)CC2)cc1OC,8,2,-1,-11,0,1
CC[C@]12C(=O)N(C)CC(C3C(=O)N(C)C(=O)C31)N2C(=O)c1ccc(F)cc1 (stereo partly drawn),·,·,·,·,-3,4
COC(=O)c1[nH]c2c(c1C)C(=O)CC(c1cccs1)C2 (stereo not drawn),-9,18,-1,51*,-4,1
O=C(NCc1ccc2c(c1)OCO2)C1CCCN(S(=O)(=O)c2cccc3nonc23)C1 (stereo not drawn),-3,-10,-1,0,-1,-2
O=C(NC1=NCCS1)c1ccccc1Cl,-2,-11,0,-10,-1,1
Oc1c(Br)cc(Br)cc1CNc1ccc(F)cc1,-2,-17,187*,-4,-14,21
CC(=O)Oc1ccccc1C(=O)C=Cc1cccc([N+](=O)[O-])c1,3,-46,128*,·,10,17
CCN1C(=O)[C@H]2[C@@H](c3ccc(C)cc3)N3C(=O)N(c4ccc(C)cc4)C(=O)[C@@]3(CC)[C@H]2C1=O,-2,-39,-2,-5,·,·
NC(=O)C1(NC(=O)C2CC3(CC(c4cccc(NC(=O)c5cc([N+](=O)[O-])cc([N+](=O)[O-])c5)c4)=NO3)CN2C(=O)c2ccccc2)CC1 (stereo not drawn),·,·,·,·,-5,-2
COc1ccc([N+](=O)[O-])cc1NC(=O)Nc1ccccc1,-12,-3,-1,1,83*,95*
CC1(O)CC(c2ccc(Cl)cc2)=NN1C(=O)c1ccc([N+](=O)[O-])cc1 (stereo not drawn),14,-6,-1,18,98*,99*
COC(=O)C1=C(c2ccc(OC)c(OC)c2)CC2CCC1N2C(=O)N1CCCC1 (stereo not drawn),·,·,·,·,-1,2
COc1ccc(Cl)cc1N1C(=O)CC(N2CCc3ccccc32)C1=O (stereo not drawn),0,3,43*,1,7,4
COc1cc(-c2nc3ccc4ccccc4c3c3c2CCC3)ccc1O,-1,-13,22,-22,101*,99*
CCOC(=O)N(NC(=O)C(O)(c1ccccc1)c1ccccc1)c1ccccc1,-9,-39,-1,7,4,3
CCCn1c(SCC(=O)N2CCN(C(=O)c3ccco3)CC2)nc2ccccc2c1=O,9,-25,74*,6,2,0
C=CCC(CC(=O)N(CCO)Cc1ccccc1)C(=O)NC(COC(=O)C(CC=C)CC(=O)OC(C)(C)C)Cc1ccccc1 (stereo not drawn),·,·,·,·,5,-1
SMILES,Y pestis TopoI,PrP UTR inh,PfHsp40 rescue,BJeLR viability,Sa ugtP lethal,RN4220 kill
COc1ccc(-c2n(CC(=O)OC3CC(C)CCC3C(C)C)c3ccccc3[n+]2C)cc1 (stereo not drawn),5,-19,0,12,101*,101*
CCOC(=O)c1c(NS(=O)(=O)c2ccc(Br)cc2)sc2c1CCC2,-8,-2,1,7,98*,112*
COc1cc2c(cc1OC)C1C(=O)c3ccc4c(c3OC1CO2)CC(C(C)(C)O)O4 (stereo not drawn),·,·,·,·,-1,5
COc1ccc(C=C2Oc3ccccc3C2=O)cc1,·,·,·,·,16,12
Cc1ccc(OCC(=O)NC(=S)Nc2ccc(S(=O)(=O)Nc3cc(C)on3)cc2)c(Br)c1,-4,-24,73*,1,-3,5
NC(=O)NC(=O)Nc1ccccc1Cl,9,-9,0,0,1,5
Cc1ccc(Sc2ccc(NC(=O)CCl)cc2)cc1C,11,9,457*,-1,-14,20
O=C(N/N=C/c1cccnc1)c1ccc(NC(=O)C(c2ccccc2)c2ccccc2)cc1,-2,4,-2,106*,·,·
CCCOc1ccc(N2C(=O)CC(N3CCC(O)(c4cccc(C(F)(F)F)c4)CC3)C2=O)cc1 (stereo not drawn),-5,-24,28*,1,-5,0
CC(C)CC(CN=[N+]=[N-])N1CCN(Cc2ccccc2)CCC1=O (stereo not drawn),·,·,·,·,2,5
Cc1cc(Nc2cccc(Cl)c2)nc(-c2ccccc2O)n1,-18,-14,1,-9,24,-14
O=C(C=Cc1cccc([N+](=O)[O-])c1)N1CCN(C(=O)c2ccco2)CC1,·,·,·,·,-10,0
CCn1cc(C(=O)NCc2ccco2)c(=O)c2cc(S(=O)(=O)N3CCC(C)CC3)ccc21,37,-19,0,7,·,·
O=C(COC(=O)c1ccc([N+](=O)[O-])o1)NC1CCCCC1,1,-16,213*,·,9,6
COc1ccc(/C=N/Nc2ccc([N+](=O)[O-])cc2)cc1O,3,-70,42*,-23,·,·
CC(=O)OCC1=C(C(=O)O)N2C(=O)C(NC(=O)c3ccc(F)cc3)C2SC1 (stereo not drawn),-1,-3,0,-4,100*,100*
CCOC1OC(C(N)=O)=CC(c2ccc(Br)cc2)C1CCCO (stereo not drawn),·,·,·,·,3,5
COC(=O)C1=C(c2cc3ccccc3o2)CC2CCC1N2C(=O)NCc1ccco1 (stereo not drawn),·,·,·,·,-5,1
COc1ccc(/C=C/c2ccc3cccc(O)c3n2)c(OC)c1OC,19,-31,33*,8,-21,7
